Measurements: article PMC7862700, “An all-to-all approach to the identification of sequence-specific readers for epigenetic DNA modifications on cytosine”

Legend:
Test in all cases: DAPPL (digital affinity profiling via proximity ligation, sequencing); 10 mM Tris-HCl pH 7.5, 50 mM NaCl, 1 mM DTT, 4% glycerol, room temperature, 30 min; GST-TFs on glutathione beads, 16-mer random dsDNA library, 0.1% formaldehyde crosslink after washing; high values mean tight binding
FEV = biological target: T1, FEV (Homo sapiens, UniProt Q99581 1-238); conditions: protein: recombinant; tags: N-terminal GST; dsDNA, one strand shown
T1 sequence: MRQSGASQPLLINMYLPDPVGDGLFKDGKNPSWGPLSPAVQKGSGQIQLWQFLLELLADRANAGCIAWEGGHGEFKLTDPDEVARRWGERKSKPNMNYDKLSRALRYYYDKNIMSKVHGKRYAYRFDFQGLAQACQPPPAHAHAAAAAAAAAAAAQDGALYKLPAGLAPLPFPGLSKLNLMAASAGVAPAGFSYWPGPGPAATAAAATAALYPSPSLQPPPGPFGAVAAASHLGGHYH
How it was run: (§1)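 Human transcription factors were made in yeast as GST fusions, captured on glutathione beads and barcoded with DNA. With a tag-only sample included, the pool was incubated with 200 nmole of a random double-stranded 16-mer DNA library in Tris/NaCl/DTT/glycerol buffer at room temperature for 30 min, then crosslinked with 0.1% formaldehyde after washing, ligated by proximity, amplified and sequenced. For binding signal, each hexamer's read frequency for a factor is divided by its frequency for the tag-only sample.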

ETV5 = ETV5 (Homo sapiens, UniProt P41161 1-510); conditions: protein: recombinant; tags: N-terminal GST; dsDNA, one strand shown
Chain of ETV5 (P41161 whole entry): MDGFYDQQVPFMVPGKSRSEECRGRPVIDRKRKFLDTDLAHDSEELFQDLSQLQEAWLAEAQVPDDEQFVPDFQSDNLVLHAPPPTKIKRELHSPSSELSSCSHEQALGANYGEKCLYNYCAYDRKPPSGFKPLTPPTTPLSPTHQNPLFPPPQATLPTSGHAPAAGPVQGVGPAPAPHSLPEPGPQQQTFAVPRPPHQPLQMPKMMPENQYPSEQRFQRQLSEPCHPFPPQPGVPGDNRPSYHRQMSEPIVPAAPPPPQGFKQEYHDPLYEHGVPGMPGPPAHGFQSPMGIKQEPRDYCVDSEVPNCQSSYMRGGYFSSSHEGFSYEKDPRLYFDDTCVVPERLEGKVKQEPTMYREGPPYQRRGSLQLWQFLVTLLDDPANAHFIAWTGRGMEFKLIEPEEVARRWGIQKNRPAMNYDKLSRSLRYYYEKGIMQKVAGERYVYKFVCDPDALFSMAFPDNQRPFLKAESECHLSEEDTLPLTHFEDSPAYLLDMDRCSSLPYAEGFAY
How it was run: as §1

HSF1 = HSF1 (Homo sapiens, UniProt Q00613 1-529); conditions: protein: recombinant; tags: N-terminal GST; chain copies: 3; dsDNA, one strand shown
Chain of HSF1 (Q00613 whole entry): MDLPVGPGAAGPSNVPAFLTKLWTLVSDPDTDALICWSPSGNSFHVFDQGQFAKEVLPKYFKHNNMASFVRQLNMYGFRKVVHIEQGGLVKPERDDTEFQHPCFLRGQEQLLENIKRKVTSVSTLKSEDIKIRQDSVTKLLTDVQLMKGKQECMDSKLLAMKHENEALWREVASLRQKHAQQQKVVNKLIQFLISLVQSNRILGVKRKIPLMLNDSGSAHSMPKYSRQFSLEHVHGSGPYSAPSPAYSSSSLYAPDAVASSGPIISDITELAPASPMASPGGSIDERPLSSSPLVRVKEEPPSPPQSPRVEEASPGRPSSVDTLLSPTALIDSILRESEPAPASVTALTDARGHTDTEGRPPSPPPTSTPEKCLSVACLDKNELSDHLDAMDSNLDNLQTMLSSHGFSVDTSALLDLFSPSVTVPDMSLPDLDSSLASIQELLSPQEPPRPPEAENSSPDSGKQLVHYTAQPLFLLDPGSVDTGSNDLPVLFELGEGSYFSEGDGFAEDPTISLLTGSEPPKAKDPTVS
How it was run: as §1

SPIC = biological target: T2, SPIC (Homo sapiens, UniProt Q8N5J4 1-248); conditions: protein: recombinant; tags: N-terminal GST; dsDNA, one strand shown
T2 sequence: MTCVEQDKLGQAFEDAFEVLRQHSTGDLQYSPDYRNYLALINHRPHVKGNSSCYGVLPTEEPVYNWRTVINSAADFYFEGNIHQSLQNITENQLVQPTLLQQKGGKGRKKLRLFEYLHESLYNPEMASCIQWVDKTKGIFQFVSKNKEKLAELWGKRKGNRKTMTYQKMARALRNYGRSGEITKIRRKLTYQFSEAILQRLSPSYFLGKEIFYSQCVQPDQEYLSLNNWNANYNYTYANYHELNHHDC
How it was run: as §1

ELF4 = ELF4 (Homo sapiens, UniProt Q99607 1-663); conditions: protein: recombinant; tags: N-terminal GST; dsDNA, one strand shown
Chain of ELF4 (Q99607 whole entry): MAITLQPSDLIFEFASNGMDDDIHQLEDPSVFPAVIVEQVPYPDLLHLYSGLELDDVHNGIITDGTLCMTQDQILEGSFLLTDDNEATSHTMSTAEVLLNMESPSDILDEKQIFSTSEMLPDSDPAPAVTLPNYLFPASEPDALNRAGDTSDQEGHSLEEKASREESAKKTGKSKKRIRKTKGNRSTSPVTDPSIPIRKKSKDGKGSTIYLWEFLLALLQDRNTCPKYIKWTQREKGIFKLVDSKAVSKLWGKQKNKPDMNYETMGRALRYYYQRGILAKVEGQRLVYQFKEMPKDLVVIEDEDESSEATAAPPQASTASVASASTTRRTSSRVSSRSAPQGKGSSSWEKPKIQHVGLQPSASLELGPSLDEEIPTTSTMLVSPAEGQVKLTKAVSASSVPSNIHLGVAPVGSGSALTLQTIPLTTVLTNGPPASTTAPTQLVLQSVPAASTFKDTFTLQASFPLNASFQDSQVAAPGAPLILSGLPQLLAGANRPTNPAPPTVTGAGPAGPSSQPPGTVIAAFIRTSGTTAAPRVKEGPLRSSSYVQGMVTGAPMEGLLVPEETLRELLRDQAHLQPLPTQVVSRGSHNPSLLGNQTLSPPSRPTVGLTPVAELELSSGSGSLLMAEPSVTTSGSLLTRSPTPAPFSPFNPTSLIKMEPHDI
How it was run: as §1

ELK4 = biological target: T3, ELK4 (Homo sapiens, UniProt P28324-2 1-405); conditions: protein: recombinant; tags: N-terminal GST; dsDNA, one strand shown
T3 sequence: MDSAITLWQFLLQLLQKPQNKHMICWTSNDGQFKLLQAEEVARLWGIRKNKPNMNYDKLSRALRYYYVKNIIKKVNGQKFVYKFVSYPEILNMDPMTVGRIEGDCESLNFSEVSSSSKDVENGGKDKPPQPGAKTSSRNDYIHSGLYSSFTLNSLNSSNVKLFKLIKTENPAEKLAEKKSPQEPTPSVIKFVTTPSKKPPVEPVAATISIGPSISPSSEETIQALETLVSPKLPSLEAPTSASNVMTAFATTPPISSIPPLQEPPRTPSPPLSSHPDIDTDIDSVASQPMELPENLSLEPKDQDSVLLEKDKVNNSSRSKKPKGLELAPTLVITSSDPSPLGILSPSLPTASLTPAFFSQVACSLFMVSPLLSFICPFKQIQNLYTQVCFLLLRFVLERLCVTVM
How it was run: as §1

ETV2 = biological target: T4, ETV2 (Homo sapiens, UniProt O00321 1-342); conditions: protein: recombinant; tags: N-terminal GST; dsDNA, one strand shown
T4 sequence: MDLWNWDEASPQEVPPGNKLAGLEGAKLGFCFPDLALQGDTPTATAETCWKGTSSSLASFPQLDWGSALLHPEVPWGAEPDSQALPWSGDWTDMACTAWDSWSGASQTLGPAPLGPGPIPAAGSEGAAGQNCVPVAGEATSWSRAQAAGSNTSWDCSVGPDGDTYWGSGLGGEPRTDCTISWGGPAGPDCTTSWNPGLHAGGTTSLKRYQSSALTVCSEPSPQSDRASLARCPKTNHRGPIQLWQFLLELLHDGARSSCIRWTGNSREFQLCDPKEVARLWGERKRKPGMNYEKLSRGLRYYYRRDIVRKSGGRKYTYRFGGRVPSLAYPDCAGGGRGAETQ
How it was run: as §1

ELF3 = biological target: T5, ELF3 (Homo sapiens, UniProt P78545 1-371); conditions: protein: recombinant; tags: N-terminal GST; dsDNA, one strand shown
T5 sequence: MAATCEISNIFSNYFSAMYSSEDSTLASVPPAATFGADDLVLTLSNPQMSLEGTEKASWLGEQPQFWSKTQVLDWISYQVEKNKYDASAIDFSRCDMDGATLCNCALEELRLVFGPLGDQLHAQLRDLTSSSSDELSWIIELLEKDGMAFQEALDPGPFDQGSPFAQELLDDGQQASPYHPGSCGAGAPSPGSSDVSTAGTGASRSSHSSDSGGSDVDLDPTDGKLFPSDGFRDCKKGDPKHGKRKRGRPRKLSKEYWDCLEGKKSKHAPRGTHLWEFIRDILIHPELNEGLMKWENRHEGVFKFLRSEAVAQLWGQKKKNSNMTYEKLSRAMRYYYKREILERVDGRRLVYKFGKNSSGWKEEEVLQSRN
How it was run: as §1

CRX = CRX (Homo sapiens, UniProt O43186 1-299); conditions: protein: recombinant; tags: N-terminal GST; dsDNA, one strand shown
Chain of CRX (O43186 whole entry): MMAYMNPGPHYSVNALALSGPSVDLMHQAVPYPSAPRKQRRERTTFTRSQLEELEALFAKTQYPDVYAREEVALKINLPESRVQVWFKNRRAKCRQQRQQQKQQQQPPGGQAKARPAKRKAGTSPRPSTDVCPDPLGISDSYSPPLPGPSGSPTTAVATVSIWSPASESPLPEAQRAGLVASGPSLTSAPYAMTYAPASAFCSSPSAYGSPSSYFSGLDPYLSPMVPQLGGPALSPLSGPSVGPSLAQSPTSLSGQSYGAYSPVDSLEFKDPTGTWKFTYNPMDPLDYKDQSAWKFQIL
How it was run: as §1

ETV1 = ETV1 (Homo sapiens, UniProt P50549 1-477); conditions: protein: recombinant; tags: N-terminal GST; dsDNA, one strand shown
Chain of ETV1 (P50549 whole entry): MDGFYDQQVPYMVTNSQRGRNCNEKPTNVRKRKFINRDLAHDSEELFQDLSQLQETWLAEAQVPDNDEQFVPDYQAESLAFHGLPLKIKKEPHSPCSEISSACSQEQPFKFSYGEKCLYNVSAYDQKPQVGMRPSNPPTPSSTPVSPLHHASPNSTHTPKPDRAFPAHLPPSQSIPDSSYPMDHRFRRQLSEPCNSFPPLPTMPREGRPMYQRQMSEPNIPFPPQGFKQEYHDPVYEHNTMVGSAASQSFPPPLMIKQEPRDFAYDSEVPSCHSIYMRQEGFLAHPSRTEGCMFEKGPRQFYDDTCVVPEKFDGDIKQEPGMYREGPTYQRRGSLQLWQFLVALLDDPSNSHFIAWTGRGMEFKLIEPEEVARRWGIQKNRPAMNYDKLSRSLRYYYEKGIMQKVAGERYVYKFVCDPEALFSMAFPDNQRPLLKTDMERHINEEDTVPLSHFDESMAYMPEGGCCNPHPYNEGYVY
How it was run: as §1

ERF = biological target: T6, ERF (Homo sapiens, UniProt P50548 1-548); conditions: protein: recombinant; tags: N-terminal GST; dsDNA, one strand shown
T6 sequence: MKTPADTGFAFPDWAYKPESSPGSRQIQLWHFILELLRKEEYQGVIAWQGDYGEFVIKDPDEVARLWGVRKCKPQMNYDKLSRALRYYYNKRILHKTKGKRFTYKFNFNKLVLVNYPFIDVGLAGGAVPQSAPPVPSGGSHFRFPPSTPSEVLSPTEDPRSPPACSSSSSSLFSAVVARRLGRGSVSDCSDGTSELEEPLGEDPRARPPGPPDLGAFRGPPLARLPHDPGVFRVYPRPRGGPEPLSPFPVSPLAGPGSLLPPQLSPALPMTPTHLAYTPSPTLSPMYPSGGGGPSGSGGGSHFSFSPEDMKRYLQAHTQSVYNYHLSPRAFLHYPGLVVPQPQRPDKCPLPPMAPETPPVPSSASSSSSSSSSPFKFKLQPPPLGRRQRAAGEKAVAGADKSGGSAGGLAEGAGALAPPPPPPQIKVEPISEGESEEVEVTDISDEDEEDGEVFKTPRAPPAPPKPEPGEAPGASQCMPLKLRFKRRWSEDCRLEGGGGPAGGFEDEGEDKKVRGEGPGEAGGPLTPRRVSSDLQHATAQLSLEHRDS
How it was run: as §1

ETV3L = biological target: T7, ETV3L (Homo sapiens, UniProt Q6ZN32 1-361); conditions: protein: recombinant; tags: N-terminal GST; dsDNA, one strand shown
T7 sequence: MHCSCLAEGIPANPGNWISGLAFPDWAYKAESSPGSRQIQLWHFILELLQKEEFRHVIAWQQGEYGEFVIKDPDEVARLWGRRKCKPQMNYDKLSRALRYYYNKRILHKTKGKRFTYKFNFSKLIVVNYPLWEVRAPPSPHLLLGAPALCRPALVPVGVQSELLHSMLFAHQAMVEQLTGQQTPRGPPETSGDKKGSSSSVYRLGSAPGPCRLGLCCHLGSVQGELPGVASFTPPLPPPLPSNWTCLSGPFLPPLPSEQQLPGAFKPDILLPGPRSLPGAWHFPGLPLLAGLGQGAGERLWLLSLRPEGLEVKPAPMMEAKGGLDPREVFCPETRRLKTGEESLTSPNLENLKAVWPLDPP
How it was run: as §1

ETS2 = biological target: T8, ETS2 (Homo sapiens, UniProt P15036 1-469); conditions: protein: recombinant; tags: N-terminal GST; dsDNA, one strand shown
T8 sequence: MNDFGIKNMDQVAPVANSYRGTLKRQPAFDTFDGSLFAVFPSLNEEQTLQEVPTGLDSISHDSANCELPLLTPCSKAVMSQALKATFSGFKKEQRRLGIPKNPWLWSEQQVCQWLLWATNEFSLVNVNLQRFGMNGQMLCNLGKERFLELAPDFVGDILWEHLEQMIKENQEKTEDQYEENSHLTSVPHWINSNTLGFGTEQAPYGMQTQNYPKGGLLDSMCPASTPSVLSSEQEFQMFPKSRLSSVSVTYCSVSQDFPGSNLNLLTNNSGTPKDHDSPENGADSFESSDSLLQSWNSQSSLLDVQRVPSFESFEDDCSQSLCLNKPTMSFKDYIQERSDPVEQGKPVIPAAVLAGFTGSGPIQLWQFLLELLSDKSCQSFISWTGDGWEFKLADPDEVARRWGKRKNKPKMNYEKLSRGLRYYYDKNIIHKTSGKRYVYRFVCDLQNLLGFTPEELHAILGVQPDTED
How it was run: as §1

SPDEF = biological target: T9, SPDEF (Homo sapiens, UniProt O95238 1-335); conditions: protein: recombinant; tags: N-terminal GST; dsDNA, one strand shown
T9 sequence: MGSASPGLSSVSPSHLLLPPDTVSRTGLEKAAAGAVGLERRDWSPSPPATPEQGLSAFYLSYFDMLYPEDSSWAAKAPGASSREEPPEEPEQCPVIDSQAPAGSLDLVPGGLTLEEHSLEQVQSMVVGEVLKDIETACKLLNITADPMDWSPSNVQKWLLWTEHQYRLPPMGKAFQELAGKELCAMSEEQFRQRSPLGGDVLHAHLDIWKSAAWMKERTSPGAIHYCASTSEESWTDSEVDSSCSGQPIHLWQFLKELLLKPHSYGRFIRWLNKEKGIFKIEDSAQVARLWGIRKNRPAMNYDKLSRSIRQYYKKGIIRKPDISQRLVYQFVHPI
How it was run: as §1

ETV7 = biological target: T10, ETV7 (Homo sapiens, UniProt Q9Y603 1-341); conditions: protein: recombinant; tags: N-terminal GST; dsDNA, one strand shown
T10 sequence: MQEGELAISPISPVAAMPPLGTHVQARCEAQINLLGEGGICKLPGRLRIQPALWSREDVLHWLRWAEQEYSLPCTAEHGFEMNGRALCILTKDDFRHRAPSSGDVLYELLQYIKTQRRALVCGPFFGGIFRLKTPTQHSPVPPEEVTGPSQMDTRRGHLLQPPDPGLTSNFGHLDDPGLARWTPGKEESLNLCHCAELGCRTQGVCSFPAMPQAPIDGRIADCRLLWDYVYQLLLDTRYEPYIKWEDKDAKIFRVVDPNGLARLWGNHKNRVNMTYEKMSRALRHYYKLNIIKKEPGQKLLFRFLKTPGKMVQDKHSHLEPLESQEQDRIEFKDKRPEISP
How it was run: as §1

ELF5 = biological target: T11, ELF5 (Homo sapiens, UniProt Q9UKW6-2 1-255); conditions: protein: recombinant; tags: N-terminal GST; dsDNA, one strand shown
T11 sequence: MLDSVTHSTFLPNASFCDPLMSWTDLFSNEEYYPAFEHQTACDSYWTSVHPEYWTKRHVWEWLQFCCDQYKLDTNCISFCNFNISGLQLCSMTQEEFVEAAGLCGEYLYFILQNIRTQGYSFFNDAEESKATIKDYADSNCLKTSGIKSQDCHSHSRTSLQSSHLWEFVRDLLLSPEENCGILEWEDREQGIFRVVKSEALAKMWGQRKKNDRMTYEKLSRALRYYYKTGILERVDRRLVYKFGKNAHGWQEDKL
How it was run: as §1

ETV3 = biological target: T12, ETV3 (Homo sapiens, UniProt P41162-2 1-143); conditions: protein: recombinant; tags: N-terminal GST; dsDNA, one strand shown
T12 sequence: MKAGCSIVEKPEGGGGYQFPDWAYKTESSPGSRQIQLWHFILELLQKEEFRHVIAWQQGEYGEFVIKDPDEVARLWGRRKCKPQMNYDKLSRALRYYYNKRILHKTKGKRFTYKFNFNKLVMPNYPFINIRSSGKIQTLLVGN
How it was run: as §1

ETV6 = ETV6 (Homo sapiens, UniProt P41212 1-452); conditions: protein: recombinant; tags: N-terminal GST; dsDNA, one strand shown
Chain of ETV6 (P41212 whole entry): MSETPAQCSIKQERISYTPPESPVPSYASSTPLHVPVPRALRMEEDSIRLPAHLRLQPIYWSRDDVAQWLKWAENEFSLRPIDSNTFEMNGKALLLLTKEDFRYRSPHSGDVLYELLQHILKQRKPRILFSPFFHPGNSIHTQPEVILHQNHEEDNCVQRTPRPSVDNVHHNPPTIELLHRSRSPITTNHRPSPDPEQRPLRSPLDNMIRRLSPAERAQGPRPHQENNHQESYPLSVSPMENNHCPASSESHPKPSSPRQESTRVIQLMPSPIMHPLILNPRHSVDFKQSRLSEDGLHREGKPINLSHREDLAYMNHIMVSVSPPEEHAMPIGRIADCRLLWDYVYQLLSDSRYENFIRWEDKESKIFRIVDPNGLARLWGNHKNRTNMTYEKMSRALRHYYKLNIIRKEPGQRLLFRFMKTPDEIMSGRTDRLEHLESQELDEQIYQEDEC
How it was run: as §1

Sequence: TCTTTG
- binding signal (FEV): 1.09 fold enrichment (6-mer frequency, TF over GST control)
- binding signal (ETV5): 1.16 fold enrichment (6-mer frequency, TF over GST control)
- binding signal (HSF1): 1.24 fold enrichment (6-mer frequency, TF over GST control)
- binding signal (SPIC): 1.13 fold enrichment (6-mer frequency, TF over GST control)
- binding signal (ELF4): 1.17 fold enrichment (6-mer frequency, TF over GST control)
- binding signal (ELK4): 1.2 fold enrichment (6-mer frequency, TF over GST control)
- binding signal (ETV2): 1.05 fold enrichment (6-mer frequency, TF over GST control)
- binding signal (ELF3): 1.18 fold enrichment (6-mer frequency, TF over GST control)
- binding signal (CRX): 1.27 fold enrichment (6-mer frequency, TF over GST control)
- binding signal (ETV1): 1.1 fold enrichment (6-mer frequency, TF over GST control)
- binding signal (ERF): 1.2 fold enrichment (6-mer frequency, TF over GST control)
- binding signal (ETV3L): 1.24 fold enrichment (6-mer frequency, TF over GST control)
- binding signal (ETS2): 1.19 fold enrichment (6-mer frequency, TF over GST control)
- binding signal (SPDEF): 1.06 fold enrichment (6-mer frequency, TF over GST control)
- binding signal (ETV7): 1.27 fold enrichment (6-mer frequency, TF over GST control)
- binding signal (ELF5): 1.09 fold enrichment (6-mer frequency, TF over GST control)
- binding signal (ETV3): 1.21 fold enrichment (6-mer frequency, TF over GST control)
- binding signal (ETV6): 1.16 fold enrichment (6-mer frequency, TF over GST control)
